Results published in the supplement of paper PMC9337992.
± gives the standard deviation of the averaged measurements.

What follows are compounds tested on MDAMB231 (assay: cell proliferation (confluence) relative to DMSO control; higher = less growth inhibition). Conditions: 5 uM; 6 d.
Description: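 Epigenetic chemical probe screen: 15 TNBC cell lines, 500 cells per well in 384-well plates, treated with 5 uM of each of 36 SGC probes for 6 d. Confluency was imaged by IncuCyte ZOOM and normalised to DMSO control wells. Four replicate wells per compound.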

**Q.** For `O=C(O)CNC(=O)c1c(O)c2ccccc2n(Cc2ccccc2)c1=O`, which cell proliferation is on record?
**A.** The cell proliferation was 97.33 ± 0.35%.

**Q.** `COc1cc(C(=O)N2CC[C@@H](O)[C@@H](N)C2)cc2nc(-c3cc4ccccc4n3CC3CC3)n(C)c12` was tested. Which cell proliferation did it give?
**A.** The cell proliferation was 88.8 ± 9.1%.

**Q.** How did the cell proliferation turn out when `c1ccc([C@@H]2C[C@H]2NC2CCNCC2)cc1` was run?
**A.** The cell proliferation was 98.48 ± 0.8%.
